Source: PubChem BioAssay (NCI)
The panel holds about 83,000 compounds, 20% with a hit somewhere; the sample as a whole holds those more often.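 Growth was measured after 48 h exposure to one concentration of compound in 96-well plates. Values under 10 count as active.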 A number with no mark means an inactive call. Activity calls are given as the source filed them.

Each compound was assayed on BT-549 breast (assay: NCI-60 one-dose screen, 48 h (100 = growth as untreated, 0 = no growth, -100 = all killed)). Conditions: 10 µM.
`O=S(=O)(c1ccc(Cl)cc1)c1nc(-c2ccccc2)oc1S(=O)(=O)c1ccc(Cl)cc1` was tested, and the growth was 142%. For `O=[N+]([O-])c1ccc(-c2nc(-c3ccccc3)c(-c3ccccc3)n2-c2ccc(S(=O)(=O)Nc3ncccn3)cc2)cc1`, the growth was 10.7%. For `Cc1cc(C(F)(F)F)ccc1C(=O)Nc1sc2c(c1C#N)CCC(=O)C2`, the growth was -76.1% (active). With `Cc1ccn2c(C(=O)c3ccccc3)cc(-c3cc(-c4ccc(N(C)C)cc4)c(C#N)c(N)n3)c2c1` the growth was 58.1%. For `COc1ccc2ncc(C#Cc3cncc(C(=O)Nc4ccc(CN5CCN(C)CC5)c(C(F)(F)F)c4)c3)n2n1`, the growth was -75.7% (active). Compound `CN1CCN(Cc2ccc(C(=O)Nc3cccc(Nc4ccc5cc(O)ccc5n4)c3)cc2C(F)(F)F)CC1` has a growth of 78.1%. `O=C(c1ccc(Cl)cc1)C1[C@H](c2ccccc2Br)[C@@H](c2ccccc2)NC12C(=O)Nc1ccc(Cl)cc12` (some centres not stated) gave a growth of 75.9%. `N#Cc1c(Cl)nc(SCc2ccc(F)cc2)nc1-c1ccc(F)cc1` gave a growth of 95.4%. In the case of `CC1=N/C(=C\c2ccc(N(C)C)cc2)C(=O)N1CCc1ccc(S(N)(=O)=O)cc1`, the growth is reported as 92.7%. Compound `CC1(C)CC[C@]2(C(=O)O)CC[C@]3(C)C(=CC[C@@H]4[C@@]5(C)C/C(=C/c6ccncc6)[C@H](O)C(C)(C)[C@@H]5CC[C@]43C)[C@@H]2C1` has a growth of 50.8%. With `Cc1ccc(/C=C/C(=O)c2ccc(NC(=O)CSc3nnc(-c4c[nH]c5ccccc45)n3-c3ccccc3)cc2)c(C)c1` the growth was 52.8%. `COC1=C[C@]23CCC(=O)N2CCc2cc4c(cc2[C@@H]3[C@@H]1OC(=O)CCCC(C)C)OCO4` was tested, and the growth was 85.4%. For `COC(=O)c1c(C(=O)OC)c2n(c1C)[C@@H]([C@@H](C)[C@H]1CC[C@H]3[C@@H]4CCC5=CC(=O)CC[C@]5(C)[C@H]4CC[C@]13C)SC2`, the growth was -3.38% (active). In the case of `O=C(CNc1nc(-c2ccccc2)cs1)Nc1cccc([N+](=O)[O-])c1`, the growth is reported as -73.1% (active). For `CN(C(=O)c1ccc(C(C)(C)C)cc1)c1sc2c(c1C#N)CCC(=O)C2`, the growth was -27.7% (active). In the case of `Cc1cc(C)nc(NS(=O)(=O)c2ccc(N/C(N)=N/c3nccc(-c4ccccc4)n3)cc2)n1`, the growth is reported as 83.7%. In the case of `O=C(NO)c1ccc(Cn2ccc3c(Nc4ccccc4)ncnc32)cc1`, the growth is reported as 27.4%. `Cc1noc2c(Cc3ccccc3)nn(CC(=O)N/N=C/c3ccc(Br)cc3)c(=O)c12` showed a growth of 87.2%. In the case of `N#Cc1c(-c2ccc(F)cc2)nc(SCc2ccc([N+](=O)[O-])cc2)nc1N1CCOCC1`, the growth is reported as 58.5%. With `COc1ccc(-c2ccc(/C=N/NC(=O)c3[nH]c4ccc(Br)cc4c3-c3ccccc3)s2)cc1` the growth was 117%. For `CC1(c2ccccc2)NC(=O)N(CC(=O)Nc2ccc(C(=O)/C=C/c3ccc(Cl)cc3)cc2)C1=O` (configuration not stated), the growth was 1.57% (active). Compound `O=c1[nH]c2ccccc2cc1CSc1ccc(Nc2nccc(-c3ccc4ccccc4c3)n2)cc1` has a growth of 48.6%. `COC(=O)CC1CC1C1Cc2c(nc(N(C)S(C)(=O)=O)nc2C(C)C)-c2ccc(F)cc21` (configuration not stated) gave a growth of 64.8%. With `COc1ccc(CN2[C@H](C(=O)NCCCCCCC(=O)NO)Cc3c([nH]c4ccccc34)[C@H]2C2CC2)cc1` the growth was 25.5%. Work on `O=C(CSc1nnc(-c2c[nH]c3ccccc23)n1-c1ccccc1)Nc1ccc(C(=O)/C=C/c2cccc([N+](=O)[O-])c2)cc1` yielded a growth of 93.5%. With `Cc1ccc(NCC(=O)Nn2c(COc3ccccc3)nc3ccccc3c2=O)cc1` the growth was 97.6%. In the case of `C/C(=C\CC/C=C(\C)CC/C=C(\C)CC[C@@H](O)C(C)(C)O)CC/C=C(\C)CC[C@@H](O)C(C)(C)O`, the growth is reported as 8.56% (active). `CCOC(=O)N/C(=C1/OCCN1C)[P+](c1ccccc1)(c1ccccc1)c1ccccc1` showed a growth of 75.4%. For `COc1cccc(-c2ccc(/C=N/NC(=O)c3[nH]c4ccc(Br)cc4c3-c3ccccc3)o2)c1`, the growth was 25.8%. `Cn1cc(/C=N/Nc2cccc(Cl)n2)c2ccccc21` was tested, and the growth was 43.4%. In the case of `O=C(CNc1nc(-c2ccccc2)cs1)Nc1ccc(Cl)cc1[N+](=O)[O-]`, the growth is reported as -46.6% (active). With `CCCCCCCCCCCCCCCCCCCC(=O)NCCc1c[nH]c2ccc(OC(=O)CCCC(=O)OCCOOCCOOCCOOCCOOCCOOCCOOCCOOCCOOCCOOCCOOCCOOCCOC)cc12` the growth was -20.2% (active).
